Test results reported in the supplement of paper PMC10849652.
Of roughly 8,800 targets only a part is listed; those with a hit were picked by preference. About 0.5% of all pairs of compound and target were hits. Unmarked numbers belong to inactive results.

The targets below were run with CC1=C2C(=CC=C1)N=C(N(C2=O)C3=CC=CC=C3C)CN4C=NC5=C(N=CN=C54)N (assay: log2 fold change, soluble protein after heating vs DMSO (PISA); higher = thermal stabilisation; K562 lysate, 10 uM; active = over 0.2 and 3.5 SD of the protein, either way, in both replicates (recomputed)).
How it was run: (§1)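 Values give the log-two fold change in thermal stability against solvent controls, from duplicates. Crude K562 extract at 1 mg/mL protein, made by dounce homogenisation in PBS pH 7.4 with 1 mM MgCl2, was treated with 10 μM compound for 30 min. After 3 min heating across 48°C-58°C, aliquots were pooled, adjusted to 0.5% NP-40 at 4°C and centrifuged at 21,000xg for 90 min. The supernatant was measured by TMTpro 16plex LC-MS/MS with channel sums equalised.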

Chain of UniProt Q5JUR7 (Q5JUR7 whole entry, looked up): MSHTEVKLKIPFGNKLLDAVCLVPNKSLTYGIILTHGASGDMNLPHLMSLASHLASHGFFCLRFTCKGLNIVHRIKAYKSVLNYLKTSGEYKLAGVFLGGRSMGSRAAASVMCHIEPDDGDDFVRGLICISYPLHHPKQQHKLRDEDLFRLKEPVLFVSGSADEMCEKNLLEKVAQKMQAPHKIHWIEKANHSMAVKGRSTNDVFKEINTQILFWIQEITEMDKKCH
Chain of UniProt P67936 (P67936 whole entry, looked up): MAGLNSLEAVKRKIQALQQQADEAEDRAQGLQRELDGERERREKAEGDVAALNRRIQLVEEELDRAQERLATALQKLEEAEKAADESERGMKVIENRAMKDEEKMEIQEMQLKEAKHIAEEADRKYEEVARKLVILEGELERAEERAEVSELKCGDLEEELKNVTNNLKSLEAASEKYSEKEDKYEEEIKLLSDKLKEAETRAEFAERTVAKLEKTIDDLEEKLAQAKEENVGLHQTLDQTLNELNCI
Chain of UniProt Q14CS0 (Q14CS0 whole entry, looked up): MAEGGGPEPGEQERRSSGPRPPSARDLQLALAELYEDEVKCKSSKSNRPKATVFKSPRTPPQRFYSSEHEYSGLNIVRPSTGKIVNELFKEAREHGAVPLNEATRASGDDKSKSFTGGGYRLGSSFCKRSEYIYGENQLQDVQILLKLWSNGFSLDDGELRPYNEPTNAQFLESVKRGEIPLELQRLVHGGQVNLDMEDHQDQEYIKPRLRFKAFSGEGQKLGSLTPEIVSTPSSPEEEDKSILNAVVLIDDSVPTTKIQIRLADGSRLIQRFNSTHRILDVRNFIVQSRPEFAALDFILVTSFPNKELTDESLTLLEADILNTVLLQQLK
Chain of UniProt P42167 (P42167 whole entry, looked up): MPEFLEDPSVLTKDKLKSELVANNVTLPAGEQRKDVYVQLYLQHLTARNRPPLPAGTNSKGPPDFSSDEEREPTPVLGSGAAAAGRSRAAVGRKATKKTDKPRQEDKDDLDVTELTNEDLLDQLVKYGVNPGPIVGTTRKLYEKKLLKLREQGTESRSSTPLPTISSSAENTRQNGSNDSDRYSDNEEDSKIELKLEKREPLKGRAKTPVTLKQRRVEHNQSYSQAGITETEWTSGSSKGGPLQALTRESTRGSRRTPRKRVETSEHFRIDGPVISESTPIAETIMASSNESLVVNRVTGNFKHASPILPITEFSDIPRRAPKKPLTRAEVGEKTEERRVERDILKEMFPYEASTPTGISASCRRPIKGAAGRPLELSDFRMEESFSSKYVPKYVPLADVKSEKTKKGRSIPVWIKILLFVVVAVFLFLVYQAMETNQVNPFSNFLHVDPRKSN
Chain of UniProt Q5TAX3 (Q5TAX3 whole entry, looked up): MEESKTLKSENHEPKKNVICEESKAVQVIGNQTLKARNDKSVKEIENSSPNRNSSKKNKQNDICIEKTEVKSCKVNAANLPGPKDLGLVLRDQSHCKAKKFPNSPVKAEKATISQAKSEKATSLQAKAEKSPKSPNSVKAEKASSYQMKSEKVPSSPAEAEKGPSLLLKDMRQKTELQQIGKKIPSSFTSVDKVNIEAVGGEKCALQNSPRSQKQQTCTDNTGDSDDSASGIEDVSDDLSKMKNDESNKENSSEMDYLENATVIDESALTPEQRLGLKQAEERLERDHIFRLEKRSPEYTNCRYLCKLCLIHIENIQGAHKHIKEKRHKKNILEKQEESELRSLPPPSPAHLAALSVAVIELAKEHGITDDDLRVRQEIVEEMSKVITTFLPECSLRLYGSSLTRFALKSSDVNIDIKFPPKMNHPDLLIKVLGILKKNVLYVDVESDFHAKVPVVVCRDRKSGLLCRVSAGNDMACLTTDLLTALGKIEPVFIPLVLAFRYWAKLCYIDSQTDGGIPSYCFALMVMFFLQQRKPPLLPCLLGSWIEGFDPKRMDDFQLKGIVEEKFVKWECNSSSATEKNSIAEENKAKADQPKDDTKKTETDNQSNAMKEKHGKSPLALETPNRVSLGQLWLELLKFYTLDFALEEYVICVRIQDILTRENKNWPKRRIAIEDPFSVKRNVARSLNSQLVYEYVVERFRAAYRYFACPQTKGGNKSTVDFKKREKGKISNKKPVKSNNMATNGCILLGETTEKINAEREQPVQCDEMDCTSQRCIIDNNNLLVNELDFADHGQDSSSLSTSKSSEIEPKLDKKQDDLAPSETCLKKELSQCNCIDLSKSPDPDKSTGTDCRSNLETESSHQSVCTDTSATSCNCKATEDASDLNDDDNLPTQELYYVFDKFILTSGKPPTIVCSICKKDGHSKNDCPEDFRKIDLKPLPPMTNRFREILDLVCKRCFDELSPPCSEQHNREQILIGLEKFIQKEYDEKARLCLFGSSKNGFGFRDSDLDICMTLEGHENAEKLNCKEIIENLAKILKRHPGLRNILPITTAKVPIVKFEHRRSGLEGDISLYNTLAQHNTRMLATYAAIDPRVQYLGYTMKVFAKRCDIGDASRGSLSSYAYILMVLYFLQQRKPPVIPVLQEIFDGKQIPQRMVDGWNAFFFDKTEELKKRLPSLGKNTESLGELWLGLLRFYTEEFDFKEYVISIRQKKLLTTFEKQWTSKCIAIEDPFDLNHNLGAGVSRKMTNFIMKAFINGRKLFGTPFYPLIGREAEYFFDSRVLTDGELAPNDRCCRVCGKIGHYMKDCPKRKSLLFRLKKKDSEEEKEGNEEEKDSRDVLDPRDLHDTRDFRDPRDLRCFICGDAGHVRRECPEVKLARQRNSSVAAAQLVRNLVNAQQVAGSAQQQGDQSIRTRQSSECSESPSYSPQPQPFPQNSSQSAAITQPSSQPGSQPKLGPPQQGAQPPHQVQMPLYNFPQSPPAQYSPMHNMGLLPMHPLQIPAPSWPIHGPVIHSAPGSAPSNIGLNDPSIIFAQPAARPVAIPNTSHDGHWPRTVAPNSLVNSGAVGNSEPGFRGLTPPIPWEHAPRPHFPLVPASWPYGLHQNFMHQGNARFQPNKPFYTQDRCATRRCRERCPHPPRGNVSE
Chain of UniProt P17480 (P17480 whole entry, looked up): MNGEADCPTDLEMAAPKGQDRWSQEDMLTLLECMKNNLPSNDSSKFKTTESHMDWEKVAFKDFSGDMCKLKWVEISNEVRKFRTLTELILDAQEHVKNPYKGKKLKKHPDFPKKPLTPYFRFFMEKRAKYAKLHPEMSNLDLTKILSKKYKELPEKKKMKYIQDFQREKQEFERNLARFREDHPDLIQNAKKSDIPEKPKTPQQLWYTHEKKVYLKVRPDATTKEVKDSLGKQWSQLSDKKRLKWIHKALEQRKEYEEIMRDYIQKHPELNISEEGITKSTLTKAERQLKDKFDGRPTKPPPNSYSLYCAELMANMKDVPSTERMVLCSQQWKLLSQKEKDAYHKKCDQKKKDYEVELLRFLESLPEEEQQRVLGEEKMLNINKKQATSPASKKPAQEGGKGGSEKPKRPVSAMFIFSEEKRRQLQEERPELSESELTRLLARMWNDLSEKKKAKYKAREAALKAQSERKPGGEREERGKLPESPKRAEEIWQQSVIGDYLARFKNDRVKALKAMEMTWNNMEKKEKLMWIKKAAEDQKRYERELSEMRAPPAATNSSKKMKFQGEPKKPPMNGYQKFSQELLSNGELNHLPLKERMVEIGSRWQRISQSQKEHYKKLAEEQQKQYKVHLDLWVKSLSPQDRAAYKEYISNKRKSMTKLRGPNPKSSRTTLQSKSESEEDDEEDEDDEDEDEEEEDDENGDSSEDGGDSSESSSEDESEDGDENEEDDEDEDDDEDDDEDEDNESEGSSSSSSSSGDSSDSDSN
Chain of UniProt Q9P0S9 (Q9P0S9 whole entry, looked up): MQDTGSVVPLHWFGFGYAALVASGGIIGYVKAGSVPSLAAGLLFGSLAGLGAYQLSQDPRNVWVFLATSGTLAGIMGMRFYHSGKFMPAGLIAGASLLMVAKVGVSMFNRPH
Chain of UniProt Q9UPU7 (Q9UPU7 whole entry, looked up): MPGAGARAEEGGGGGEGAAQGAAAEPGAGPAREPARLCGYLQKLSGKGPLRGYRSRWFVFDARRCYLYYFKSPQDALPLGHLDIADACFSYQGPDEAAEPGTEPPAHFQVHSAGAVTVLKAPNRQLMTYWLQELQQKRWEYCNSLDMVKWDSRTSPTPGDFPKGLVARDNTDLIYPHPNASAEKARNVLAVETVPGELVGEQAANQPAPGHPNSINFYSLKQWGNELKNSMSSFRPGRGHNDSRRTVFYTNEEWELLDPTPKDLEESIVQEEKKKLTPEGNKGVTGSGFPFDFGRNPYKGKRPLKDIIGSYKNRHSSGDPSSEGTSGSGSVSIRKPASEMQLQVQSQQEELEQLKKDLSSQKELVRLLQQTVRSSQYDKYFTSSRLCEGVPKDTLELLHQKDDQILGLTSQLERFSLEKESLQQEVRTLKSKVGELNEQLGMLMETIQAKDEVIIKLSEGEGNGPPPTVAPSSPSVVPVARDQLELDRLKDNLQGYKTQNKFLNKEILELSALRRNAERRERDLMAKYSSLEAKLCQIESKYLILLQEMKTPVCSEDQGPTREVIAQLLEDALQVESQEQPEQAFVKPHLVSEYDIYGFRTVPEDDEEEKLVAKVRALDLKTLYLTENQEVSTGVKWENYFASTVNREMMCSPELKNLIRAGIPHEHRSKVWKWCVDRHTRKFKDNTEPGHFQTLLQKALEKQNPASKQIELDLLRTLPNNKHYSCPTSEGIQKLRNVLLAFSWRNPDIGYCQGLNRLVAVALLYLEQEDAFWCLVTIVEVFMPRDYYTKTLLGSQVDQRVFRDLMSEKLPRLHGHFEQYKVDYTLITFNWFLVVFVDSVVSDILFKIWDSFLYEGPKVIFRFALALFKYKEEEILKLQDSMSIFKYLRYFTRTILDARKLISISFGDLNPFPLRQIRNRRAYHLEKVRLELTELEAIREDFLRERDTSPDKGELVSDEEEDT

TNPO3 (UniProt Q9Y5L0) and TXNIP (UniProt Q9H3M7) are within 0.2 log units of each other in log2 fold change: -0.003 for the first, 0.029 for the second.

TPD52L2 isoform 7 (UniProt O43399) and TMPO isoform 2 (UniProt P42167) are within 0.2 log units of each other in log2 fold change: -0.024 for the first, 0.033 for the second.

TOX4 (UniProt O94842) and UFM1 (UniProt P61960) are within 0.2 log units of each other in log2 fold change: -0.021 for the first, -0.103 for the second.

UBE4A isoform 2 (UniProt Q14139) and UBTF (UniProt P17480) are within 0.2 log units of each other in log2 fold change: 0.003 for the first, -0.012 for the second.

UFSP2 (UniProt Q9NUQ7) and TIMELESS (UniProt Q9UNS1) are within 0.2 log units of each other in log2 fold change: 0.057 for the first, 0.01 for the second.

TPM1 isoform 4 (UniProt P09493) and TPM3 (UniProt P06753) are within 0.2 log units of each other in log2 fold change: 0 for the first, -0.018 for the second.

UBR5 (UniProt O95071) and TSFM (UniProt P43897) are within 0.2 log units of each other in log2 fold change: 0.012 for the first, 0.027 for the second.

TEX30 (UniProt Q5JUR7) and TLK2 isoform 2 (UniProt Q86UE8) are within 0.2 log units of each other in log2 fold change: -0.006 for the first, 0.033 for the second.

TTC4 (UniProt O95801) and TBCE (UniProt Q15813) are within 0.2 log units of each other in log2 fold change: 0.001 for the first, 0.014 for the second.

TBC1D2B (UniProt Q9UPU7) and TUBB2A (UniProt Q13885) are within 0.2 log units of each other in log2 fold change: -0.048 for the first, 0 for the second.

TUBGCP3 (UniProt Q96CW5) and UBXN2B (UniProt Q14CS0) are within 0.2 log units of each other in log2 fold change: 0.011 for the first, 0.019 for the second.

TTMP isoform 3 (UniProt Q5BVD1) and UBL4A (UniProt P11441) are within 0.2 log units of each other in log2 fold change: 0.135 for the first, -0.017 for the second.

TTC37 (UniProt Q6PGP7) and TMEM164 (UniProt Q5U3C3) are within 0.2 log units of each other in log2 fold change: 0.16 for the first, 0.111 for the second.

TPM4 isoform 2 (UniProt P67936) and TROAP (UniProt Q12815) are within 0.2 log units of each other in log2 fold change: 0.02 for the first, 0.024 for the second.

UBE2H (UniProt P62256) and UBA1 (UniProt P22314) are within 0.2 log units of each other in log2 fold change: 0.012 for the first, 0 for the second.

UBXN10 (UniProt Q96LJ8) and TXNRD2 (UniProt Q9NNW7) are within 0.2 log units of each other in log2 fold change: 0.056 for the first, -0.048 for the second.

UBXN6 (UniProt Q9BZV1) and TMEM14C (UniProt Q9P0S9) are within 0.2 log units of each other in log2 fold change: 0.03 for the first, 0.14 for the second.

TBRG4 (UniProt Q969Z0) and TGFBRAP1 (UniProt Q8WUH2) are within 0.2 log units of each other in log2 fold change: 0.018 for the first, 0 for the second.

TLE3 isoform 4 (UniProt Q04726) and TUT4 (UniProt Q5TAX3) are within 0.2 log units of each other in log2 fold change: 0.024 for the first, 0.035 for the second.

Each target was assayed with Cc1sc2c(c1C)C(c1ccc(Cl)cc1)=N[C@@H](CC(=O)OC(C)(C)C)c1nnc(C)n1-2 in the same assay as above.
How it was run: as §1

TNPO3 (UniProt Q9Y5L0) and TXNIP (UniProt Q9H3M7) are within 0.2 log units of each other in log2 fold change: 0.009 for the first, 0.016 for the second.

TPD52L2 isoform 7 (UniProt O43399) and TMPO isoform 2 (UniProt P42167) are within 0.2 log units of each other in log2 fold change: 0.024 for the first, -0.069 for the second.

TOX4 (UniProt O94842) and UFM1 (UniProt P61960) are the same in log2 fold change: -0.019 for the first, -0.019 for the second.

UBE4A isoform 2 (UniProt Q14139) and UBTF (UniProt P17480) are within 0.2 log units of each other in log2 fold change: 0.043 for the first, 0.007 for the second.

UFSP2 (UniProt Q9NUQ7) and TIMELESS (UniProt Q9UNS1) are within 0.2 log units of each other in log2 fold change: -0.04 for the first, 0.012 for the second.

TPM1 isoform 4 (UniProt P09493) and TPM3 (UniProt P06753) are within 0.2 log units of each other in log2 fold change: 0.003 for the first, 0.015 for the second.

UBR5 (UniProt O95071) and TSFM (UniProt P43897) are within 0.2 log units of each other in log2 fold change: -0.018 for the first, 0.066 for the second.

TEX30 (UniProt Q5JUR7) and TLK2 isoform 2 (UniProt Q86UE8) are within 0.2 log units of each other in log2 fold change: -0.1 for the first, -0.015 for the second.

TTC4 (UniProt O95801) and TBCE (UniProt Q15813) are within 0.2 log units of each other in log2 fold change: 0.033 for the first, 0.008 for the second.

TBC1D2B (UniProt Q9UPU7) and TUBB2A (UniProt Q13885) are within 0.2 log units of each other in log2 fold change: -0.065 for the first, 0.003 for the second.

TUBGCP3 (UniProt Q96CW5) and UBXN2B (UniProt Q14CS0) are within 0.2 log units of each other in log2 fold change: 0.008 for the first, 0.042 for the second.

First: TTMP isoform 3 (UniProt Q5BVD1)
Chain of UniProt Q5BVD1 (Q5BVD1 whole entry, looked up): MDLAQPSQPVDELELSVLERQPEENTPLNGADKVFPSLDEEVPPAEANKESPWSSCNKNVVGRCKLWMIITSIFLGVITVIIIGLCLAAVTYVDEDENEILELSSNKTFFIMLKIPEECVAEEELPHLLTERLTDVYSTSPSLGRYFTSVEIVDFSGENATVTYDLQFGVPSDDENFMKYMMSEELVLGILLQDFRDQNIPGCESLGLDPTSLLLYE
Second: UBL4A (UniProt P11441)
The log2 fold change of the first is lower: -0.148 for the first, 0.142 for the second.

TTC37 (UniProt Q6PGP7) and TMEM164 (UniProt Q5U3C3) are within 0.2 log units of each other in log2 fold change: -0.3 for the first, -0.217 for the second.

TPM4 isoform 2 (UniProt P67936) and TROAP (UniProt Q12815) are within 0.2 log units of each other in log2 fold change: 0.053 for the first, 0.057 for the second.

UBE2H (UniProt P62256) and UBA1 (UniProt P22314) are within 0.2 log units of each other in log2 fold change: -0.046 for the first, 0.045 for the second.

UBXN10 (UniProt Q96LJ8) and TXNRD2 (UniProt Q9NNW7) are within 0.2 log units of each other in log2 fold change: 0.095 for the first, -0.042 for the second.

UBXN6 (UniProt Q9BZV1) and TMEM14C (UniProt Q9P0S9) are within 0.2 log units of each other in log2 fold change: 0.022 for the first, -0.015 for the second.

TBRG4 (UniProt Q969Z0) and TGFBRAP1 (UniProt Q8WUH2) are within 0.2 log units of each other in log2 fold change: 0.052 for the first, 0.05 for the second.

TLE3 isoform 4 (UniProt Q04726) and TUT4 (UniProt Q5TAX3) are within 0.2 log units of each other in log2 fold change: 0.025 for the first, 0.009 for the second.
